Columns and labels:
Assay in all cases: PBM binding z-score (relative to random genomic background probes); higher = stronger binding; sequences stand for … in GC…GCGATTGACAGCGTAGAATGAAGG
[1] = system: FXR:RXRa (NR concentration 270 nM, RXRa partner concentration 90 nM)
Method in brief: (§1)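 Binding z-scores take random background probes as their reference. They come from custom Agilent 4×180K protein-binding microarrays incubated 1 h with ligand-free nuclear receptor dimers, with antibodies against each partner (one per run) detecting binding. Scanned fluorescence was regression-normalized.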

[2] = system: LXRa:RXRa (NR concentration 270 nM, RXRa partner concentration 90 nM)
Method in brief: as §1

[3] = system: LXRa homodimer (NR concentration 270 nM)
Method in brief: as §1

[4] = system: LXRb:RXRa (NR concentration 270 nM, RXRa partner concentration 90 nM)
Method in brief: as §1

[5] = system: LXRb homodimer (NR concentration 270 nM)
Method in brief: as §1

[6] = system: PPARa:RXRa (NR concentration 270 nM, RXRa partner concentration 90 nM)
Method in brief: as §1

[7] = system: PPARg:RXRa (NR concentration 180 nM, RXRa partner concentration 90 nM)
Method in brief: as §1

[8] = system: PPARg:RXRa 270nM:90nM, anti-RXR (NR concentration 270 nM, RXRa partner concentration 90 nM)
Method in brief: as §1

[9] = system: PPARg:RXRa 30nM:10nM, anti-RXR (NR concentration 30 nM, RXRa partner concentration 10 nM)
Method in brief: as §1

[10] = system: PPARg:RXRa 90nM:30nM, anti-RXR (NR concentration 90 nM, RXRa partner concentration 30 nM)
Method in brief: as §1

Sequence | PBM binding z-score [1] | PBM binding z-score [2] | PBM binding z-score [3] | PBM binding z-score [4] | PBM binding z-score [5] | PBM binding z-score [6] | PBM binding z-score [7] | PBM binding z-score [8] | PBM binding z-score [9] | PBM binding z-score [10]
AATACAGGGTCACTAGGCCAGAATAGGTACGAAT | 6.2 | 5.06 | 1.04 | 4.11 | 1.02 | 5.95 | 7.89 | 6.5 | 2.7 | 5.33
CCTTACCGGTCACTGACAGGTTATAGCATTTGGA | 1.09 | 1.89 | 1.73 | 1.31 | 0.619 | 1.49 | 0.664 | 0.675 | 0.114 | 0.418
GGAACGAGGGGAAAGTTGATAGCATCTGTCGACG | -0.0769 | -0.0261 | -0.204 | 0.087 | 0.0705 | 2.88 | 4.27 | 6.01 | 3.53 | 6.53
CCAGACGGGTGAAAGGTAACTCAGTCTGGTACGC | 0.176 | 0.178 | -0.5 | 0.239 | -0.986 | 2.87 | 4.88 | 5.6 | 3.4 | 5.98
GCGACTGGGGCATCAGCAGGTTACCAAAACTTAA | -0.46 | -0.0944 | -0.294 | 0.621 | -0.676 | 1.34 | 0.564 | 0.743 | -0.555 | -0.000266
AGTCAAAGTTCACTAGGTAACCTAAGATTCAGCT | 5.37 | 5.38 | 3.76 | 3.3 | 1.13 | 4.71 | 7.18 | 6.5 | 4 | 5.96
TCTAGTCGGTCACGGAGGTCACACACGACGGGTA | 4.64 | 4.8 | 4.58 | 3.54 | 0.882 | 4.58 | 5.07 | 4.97 | 3.86 | 4.54
TCTCGGAGGACACGATGGTCAGAGCTTTCCAGAG | 0.101 | -0.284 | -0.822 | -0.381 | -1.39 | -0.0198 | -0.18 | 0.7 | 1.73 | 1.07
AATACAGGGTCACTACGCCAGAGTAGGTACGAAT | 6.43 | 4.99 | 1.13 | 4.16 | 1.17 | 5.41 | 6.19 | 5.01 | 2.58 | 3.89
GATACAGGGTCAAGGCCACAGTACGCGTATTGAT | 6.86 | 4.11 | 0.0617 | 3.76 | -0.0921 | 5.98 | 6.37 | 5.82 | 2.54 | 4.69
ATCTATAGGTAAGACTCAGTTCAGTGAAGAACGC | 0.179 | 0.424 | 0.389 | 0.171 | 0.635 | 0.073 | 0.534 | 0.23 | 0.292 | 0.169
TCTTGTAGATCAAAAGGAGGTTAAGAAAGATCGA | 0.895 | 1.83 | 0.268 | 1.37 | -0.229 | 1.81 | 0.335 | 2.02 | 2.91 | 2.36
CCTACTGGGCCAAAGGTCATTCATTCCAATGCTC | 4.99 | 5.4 | 5.18 | 5.18 | 1.33 | 6.7 | 12.2 | 10.6 | 10.6 | 11.8
TCTTGTAGATCAACAGGAGGTTCAGAAAGATCGA | 0.027 | -0.0973 | -0.476 | -0.000896 | -0.414 | 0.453 | -0.062 | 1.25 | 2.65 | 2.18
GCGACTGGTGCATCAGCAGGTTACCATAACTTAA | -0.753 | -0.531 | -0.541 | -0.267 | -1.02 | -0.237 | -0.0578 | -0.215 | -0.641 | -0.986
ATCTCTAGGTAACAAGTTCAGTGAGAGAGAGGAC | 0.938 | 0.818 | 0.556 | 0.613 | 1.01 | 1.54 | 1.41 | 2.15 | 0.897 | 1.64
ATCTCTAAGTAACAAGTTCAGTGAAAGAGAGGAC | 0.888 | 0.954 | 0.532 | 0.595 | 0.901 | 0.572 | 0.408 | 0.672 | 0.701 | 0.344
ACTAGCAGGCCAAGTTTGGGTCACTTAAACAAAG | 0.098 | 0.217 | -0.18 | 0.878 | -0.362 | 1.52 | 0.21 | 0.715 | -0.186 | 0.815
TGAATGAGGTTAAAGATCGGGGAACGTGGCGTCG | 2.84 | 2.61 | -0.0577 | 1.64 | 0.61 | 4.29 | 4.54 | 5.57 | 3.66 | 5.49
TCTGCTAGGTCAACGATGGTAAGCTAATCTGCTA | 3.07 | 2.01 | -0.518 | 1.4 | -0.543 | 2.85 | 2.51 | 3.09 | 1.65 | 2.31
CAGACTAGGTCAAGAGGTCAAAGTCCGCTTCCCG | 7.03 | 6.1 | 5.88 | 5.69 | 1.64 | 6.29 | 8.59 | 7.74 | 5.99 | 7.54
AATACAGGGTCATCGTAGGCCAGAGGACGCACAG | 7.28 | 6.5 | 2.24 | 4.6 | 1.25 | 5.96 | 6.68 | 6.34 | 3.12 | 4.94
GCTGCTAGGTCAGTTTGGTCAGCTAACGGGTACG | 1.08 | 0.563 | -0.212 | 0.437 | 0.134 | 0.943 | 0.183 | 0.678 | -0.304 | 0.407
ATCGAAAGGGCGAGGTGAGTATAGAGAAAGGGAA | 0.707 | 0.563 | -0.0358 | 0.463 | 0.173 | 1.38 | 0.612 | 0.445 | 0.457 | 0.394

Sequence | PBM binding z-score [1] | PBM binding z-score [2] | PBM binding z-score [3] | PBM binding z-score [4] | PBM binding z-score [5] | PBM binding z-score [6] | PBM binding z-score [7] | PBM binding z-score [8] | PBM binding z-score [9] | PBM binding z-score [10]
CGAACTAGGTCATCCAGAACAGTGAATACATTGA | 4.08 | 2.69 | 0.739 | 2.14 | 0.118 | 4.64 | 7.99 | 6.91 | 4.38 | 6.42
TCTTGTAGATCAGAAGGTTAAGAAAGCTGGCCAA | 0.619 | 1.02 | 0.09 | 1.16 | -0.193 | 1.54 | 0.167 | 2.4 | 3.46 | 3.03
AGAACGAGGGCAATGAGTTGATAACACGGGTGGC | 0.198 | 0.102 | -0.716 | -0.182 | -0.584 | 1.28 | 1.84 | 0.983 | 0.0129 | 0.611
CTCGCAAGGTCGGTTGAGGTGAGTATACGGATAA | 0.755 | 0.469 | -0.26 | 0.374 | -0.72 | 1.3 | -0.0433 | 0.131 | -0.357 | -0.159
CGTCAAAGTACAACTAAGGTAACGTAAAGCACGC | 0.707 | 0.122 | 0.142 | 0.219 | 0.198 | 0.548 | 0.918 | 0.504 | 0.132 | 0.467
CCTCGGAGGACAGAAGATCAGAGCTGTCCGCTTT | -0.222 | -0.485 | -0.602 | -0.91 | -1.2 | -0.456 | -0.0907 | -0.214 | -0.616 | -0.38
ATATGTAGGTTATCGGGTTATTCAGTTTGCGCAT | 1.49 | 1.81 | 1.11 | 2.23 | 1.29 | 3.81 | 6.03 | 4.99 | 2.41 | 4.37
ATCGAAGGGTCGACGAGGTGAGTATACACCGTTT | 1.51 | 0.812 | -0.587 | 0.951 | -0.33 | 2.44 | 1.3 | 0.831 | 0.448 | 0.6
CGTCCAAGTTCAGCAGGTCAGTGAAAGCGACGTG | 2.28 | 2.06 | 1.12 | 1.53 | -0.267 | 2.49 | 0.395 | 1.17 | -0.436 | 0.285
CGTCCAAGGGCATAGGAGGTCAGTGAAGACAGAT | 3.02 | 5.05 | 1.32 | 2.56 | -0.901 | 3.11 | 1.15 | 1.38 | -0.000502 | 0.667
ATACCAAGGTGATCGTGGGGTCGTTGATACTAAC | 1.56 | 1.27 | 0.187 | 2.56 | 0.143 | 2.42 | 0.805 | 0.876 | 0.0671 | 0.468
TTATCAAGGTGAGCTGAGGTCGTTGATCCAACTC | 1.87 | 1.22 | -0.0853 | 0.999 | -0.746 | 1.87 | 0.583 | 1.19 | 0.537 | 0.566
AGAACGAGGGCACGCTGAGCTGATAGCAGAGTAG | 0.647 | 0.277 | -0.751 | -0.0518 | -0.909 | 1.98 | 1.91 | 1.81 | 0.448 | 0.908
ACTAGCAGACCAAGGGTCACTCAAGATTAGTCCG | 2.1 | 2.89 | 0.341 | 2.8 | -0.191 | 3.74 | 4.94 | 5.53 | 3.15 | 5.96
CCGACTGAGGCAAGGTTACCATAACGCACAGCCA | 0.169 | 0.738 | -0.295 | 0.593 | -0.805 | 0.985 | 0.898 | 0.236 | -0.466 | 0.134
ACTCGGAGGACAAAGGTCAAAGCTACGCCAGTGA | 6.13 | 5.86 | 4.17 | 5.35 | 1.64 | 6.23 | 8.63 | 7.42 | 6.79 | 8.13
GGGACGAGGGCAAGTTGATAGCAGAGTTTGATGG | 1.19 | 0.762 | 0.0189 | 1.18 | 0.857 | 1.42 | 1.09 | 1.2 | 0.448 | 0.913
GCGACTGGAGCAAAGCAGGTTACCATAAGGTTGG | -0.343 | -0.594 | -0.842 | -0.498 | -1.26 | 0.27 | 0.477 | -0.112 | -0.43 | -0.311
AGTCGAAGTTCAGGACGAGGTAACGTAAAGCACG | 1.05 | 1.05 | -0.0607 | 0.485 | -0.831 | 1.49 | 1.27 | 1.11 | 0.224 | 0.868
AGTATGAGGTTACCAAAGATCAGGGAAACGCTTG | 1.85 | 5.92 | 0.237 | 3.08 | 0.134 | 2.76 | 1.79 | 1.65 | 0.652 | 1.11
AGATTGAGGTTAAGATCAGGGAAACAGAATACAT | 2.48 | 2.1 | 0.386 | 2.06 | 0.34 | 3.45 | 1.96 | 2.19 | 0.935 | 1.82
TAGCCTAGGTCGTGCGGGCCAGTATAGTGTCGGC | -0.111 | -0.0321 | -0.956 | -0.439 | -0.768 | 0.275 | -0.525 | -0.186 | -0.812 | -0.477
CCTGCTAGGTCAACGGTCAGCTAAAGCAGCTCGC | 4.13 | 3.09 | 0.58 | 2.17 | 0.4 | 4 | 6.12 | 6.08 | 3.98 | 6.08
CCTTACGGGTCACTCCAGGTTACAGCATCGGAGT | 4.9 | 7.35 | 2.06 | 4.72 | 0.0209 | 4.42 | 3.74 | 3.8 | 1.1 | 2.64

From the supplement of paper PMC6555819
